Most compounds without a hit are left out; they make up all but 0.98% or so of the library.
EBV gp42 inh: EBV gp42 inhibition; Q1HVG2; Fluorescence polarization binding assay, mP read-out; inhibition, % (tested at 21.74 µM); 0.42% of 220,000 active; in the data active = inhibition above about 50%
Keap1 Nrf2 FP: Keap1-Nrf2 (human) interaction inhibition | Q14145 | Keap1 Kelch-Nrf2 peptide fluorescence polarization, 1536-well | inhibition, % at 9.4 µM | 0.15% of 340,000 active | AID 504523; in the data active = inhibition above about 12%;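 also: human Keap1 Kelch domain with fluorescein labeled Nrf2 9mer peptide probe; 0% = neutral control wells and 100% = peptide positive control; higher means more block of Keap1 binding to Nrf2 peptide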
cardiac RTF act: increases calcium sensitivity of human cardiac regulated thin filaments; P19429+P45379; activation, % at 7.2 µM; 0.24% of 340,000 active; IANBD-labeled TnC RTF fluorescence at EC20 calcium; 0% EC20 calcium, 100% full calcium;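 active = activation above the mean over all tested compounds plus 3 SD, cut at about 30% in these data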;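 also: rise in fluorescence read as greater calcium sensitivity of cardiac thin filaments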
C-LANA FP: KSHV C-LANA DNA binding inhibition; 0.078% of 340,000 active; AID 504423; MBP-C-LANA/FAM-LBS DNA binding, fluorescence polarization; inhibition, % at 9 µM;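 active = highest replicate inhibition at or above 60% at 9 µM, even if other replicates fall short; inactive = all replicates below 60% inhibition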;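 also: 0% = neutral control wells and 100% = 4 µM acridine orange control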
E coli Lon inh: inhibits E. coli Lon protease; P0A9M0; inhibition, % at 7.94 µM; purified E. coli Lon protease, fluorescence polarization; AID 602123; 0.42% of 360,000 active; in the data active = inhibition above about 13%, passing the limit was not always enough;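 also: 0% = enzyme with probe and DMSO and 100% = no enzyme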
Target sequence (P0A9M0 whole entry, looked up): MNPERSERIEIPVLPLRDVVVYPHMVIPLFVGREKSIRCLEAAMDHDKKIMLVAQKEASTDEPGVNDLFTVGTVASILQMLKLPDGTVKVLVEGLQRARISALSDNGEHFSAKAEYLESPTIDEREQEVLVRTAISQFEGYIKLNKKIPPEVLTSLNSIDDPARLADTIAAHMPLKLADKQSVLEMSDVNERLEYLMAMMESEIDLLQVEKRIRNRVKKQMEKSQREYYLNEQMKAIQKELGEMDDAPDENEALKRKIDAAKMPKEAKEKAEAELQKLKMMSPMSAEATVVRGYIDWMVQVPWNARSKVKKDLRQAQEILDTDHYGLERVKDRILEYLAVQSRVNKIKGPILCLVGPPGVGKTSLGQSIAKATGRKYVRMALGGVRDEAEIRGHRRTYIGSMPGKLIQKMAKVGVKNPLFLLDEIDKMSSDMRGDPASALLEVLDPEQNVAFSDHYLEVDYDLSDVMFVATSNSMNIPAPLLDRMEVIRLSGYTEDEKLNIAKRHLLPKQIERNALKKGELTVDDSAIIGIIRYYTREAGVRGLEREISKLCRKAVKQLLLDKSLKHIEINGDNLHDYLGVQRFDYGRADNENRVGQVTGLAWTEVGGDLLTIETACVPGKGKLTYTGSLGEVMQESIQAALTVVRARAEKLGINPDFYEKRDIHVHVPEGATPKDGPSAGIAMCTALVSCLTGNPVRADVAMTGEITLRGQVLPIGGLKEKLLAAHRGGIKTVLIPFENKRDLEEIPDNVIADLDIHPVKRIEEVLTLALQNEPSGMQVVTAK
RTF Ca sens inh: cardiac RTF calcium desensitization | P19429+P45379 | IANBD-labeled cardiac RTF, Ca2+ fluorescence | inhibition, % at 7.15 µM | 0.12% of 340,000 active | AID 493244;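 active = inhibition above the mean inhibition of all tested compounds plus 3 SD, cut at about 17% in these data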;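 also: assay run at fixed EC70 calcium of 1.6 mM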
E coli Lon conf: confirmation of E. coli Lon protease inhibitors. 31% of 1,400 active. shares compounds with E coli Lon inh. purified E. coli Lon, fluorescence polarization. inhibition, % at 7.94 µM; in the data active = inhibition above about 16%;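 also: 0% = enzyme with probe and DMSO and 100% = no enzyme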
An asterisk follows results filed as active; i = inactive; . = no result given; + = active, no number.

SMILES | EBV gp42 inh | Keap1 Nrf2 FP | cardiac RTF act | C-LANA FP | E coli Lon inh | RTF Ca sens inh | E coli Lon conf
N#CC1=C(N)C2=C(N3CCCCC3)CCCC2C1(C#N)C#N (configuration not stated) | -18.5 | -2.2 | 5.3 | 41.3 | 24.0* | -1.8 | 0.1
CC(C)(C)c1cc[n+](-c2[nH]c(=O)sc2/C=N/NC(=O)c2ccccc2[O-])cc1 | . | 1.9 | 15.0 | 18.9 | 43.3* | -11.2 | 35.8*
Cc1ccc(OCCN2CCC2(C)C(=O)Nc2ccc3c(c2)OCO3)cc1 (configuration not stated) | . | . | . | . | 4.9 | . | .
COc1ccccc1C(=O)N1CCN(C(=O)[C@H]2O[C@@H](n3cnc4c(N)ncnc43)[C@H](O)[C@@H]2O)CC1 | . | . | . | . | -3.4 | . | .
COc1ccc(CN2CCC(CO)(Cc3ccccc3C(F)(F)F)CC2)c(F)c1 | -10.4 | 0.1 | -2.9 | 1.5 | 20.2* | -9.6 | 0.4
CN(Cc1ccccc1)C(=O)Cn1nnc(-c2ccccc2)c1COc1ccccc1 | . | . | . | . | 4.6 | . | .
CNC(=O)C[C@H]1C(=O)N(CCc2ccccc2)C[C@@H]1C | . | . | . | . | -5.5 | . | .
Cc1ccc(S(=O)(=O)N(CC(=O)NCC2CCCO2)Cc2cccc(C)c2)cc1 (configuration not stated) | . | 2.1 | -0.9 | -2.1 | 5.2 | -2.5 | .
Clc1ccccc1-c1cnc2sc(NCc3ccc4c(c3)OCO4)nn12 | . | . | . | . | -11.7 | . | .
O=C(c1cccc(Br)c1)N1CCCc2ccccc21 | . | 1.5 | -4.2 | -1.3 | 7.6 | 6.3 | .
CCCCn1c(N)c(N(CC(C)C)C(=O)C2CCN(S(=O)(=O)c3ccc(C)cc3)CC2)c(=O)[nH]c1=O | . | -3.1 | -20.1 | -0.6 | 9.3 | 3.3 | .
CCCCNC(=O)C(=O)Nc1ccc2c(c1)N(S(=O)(=O)c1cccs1)CCC2 | . | . | . | . | 8.1 | . | .
COc1ccccc1C(=O)Oc1ccc2c(c1)O/C(=C\c1ccncc1)C2=O | 32.9 | 2.1 | 35.0* | 6.2 | 27.7* | -55.4 | 49.3*
CCOC(=O)c1cc(OC)c2cccc(CN3CCCC(C)(C(=O)NCCOC)C3)c2c1 (configuration not stated) | . | . | . | . | -1.9 | . | .
COc1ccc(NC(=O)c2sc3nc(N4CCOCC4)c4c(c3c2N)CC(C)(C)OC4)c(OC)c1 | . | -0.6 | -2.5 | 1.0 | -5.6 | -11.3 | .
CCn1cc(CN2CCC(n3nccc3NC(=O)c3ccccc3C)CC2)c(C)n1 | . | -1.4 | -6.9 | 0.8 | 44.9* | -3.8 | -5.2
Cc1cccc(CN2CCN([C@@H]3CS(=O)(=O)N[C@H]3COCc3ccccc3)CC2)c1 | . | . | . | . | -5.2 | . | .
CC(O)(CS(=O)(=O)Cc1ccccc1)c1ccccc1Cl (configuration not stated) | . | -5.7 | 12.7 | -1.1 | -1.9 | -3.2 | .
CCCCOc1cccc(C(=O)NC(=S)Nc2cccnc2)c1 | -12.5 | -1.6 | 2.4 | -0.4 | 19.1* | -2.9 | -45.9
Cc1c(C(=O)O)c(O)cc2c1C(=O)c1c(O)c([C@@H]3O[C@H](CO)[C@@H](O)[C@H](O)[C@H]3O)c(O)c(O)c1C2=O | . | 3.1 | 0.4 | 17.1 | 44.9* | -6.4 | 21.8*
O=c1nc2c(O)cccn2c2c1c(=O)[nH]c1ccccc12 | 104.1* | 4.1 | 39.6* | 18.4 | 155.9* | -44.6 | 142.4*
CCCCS(=O)(=O)Nc1ccc(N2CCOCC2)c(S(=O)(=O)N2CCOCC2)c1 | . | -2.3 | -2.0 | 0.3 | 19.2* | -7.3 | 4.9
COCCNC(=O)c1c[nH]c2ccc(S(=O)(=O)Nc3ccc(F)cc3F)cc2c1=O | . | -2.2 | -4.8 | -0.5 | 5.7 | -1.9 | .
CCN1CCN(CC(=O)Nc2cc(C)on2)CC1 | -4.9 | -3.7 | 1.0 | -0.3 | -15.2 | 3.9 | .
NNC(=O)CNC(=O)C12CC3CC(CC(C3)C1)C2 | -6.0 | -5.1 | -0.4 | 1.0 | 16.6* | 1.3 | -6.7
SMILES | EBV gp42 inh | Keap1 Nrf2 FP | cardiac RTF act | C-LANA FP | E coli Lon inh | RTF Ca sens inh | E coli Lon conf
CSC(=NC(C)c1ccccc1)NS(=O)(=O)c1cccs1 (configuration not stated) | -13.8 | -4.8 | -3.4 | -1.6 | -15.5 | 6.3 | .
COc1ccc(/C=C/C(=O)OCC(=O)N2c3ccccc3CC2C)c(OC)c1 (configuration not stated) | . | . | . | . | 14.0* | . | -3.9
Cc1cc2nc3c(=O)n(CCc4ccccc4)c(=O)[nH]c3nc2cc1N | 157.6* | 10.6 | 515.7* | 35.3 | 165.9* | i | 88.7*
Cc1ccc(C(O)c2ncc(-c3cccc(C(F)(F)F)c3)[nH]2)cc1 (configuration not stated) | . | . | . | . | 14.9* | . | 2.2
N#Cc1ccc(S(=O)(=O)N2CCCCC2c2cc(C(=O)N3CCOCC3)no2)cc1 (configuration not stated) | . | . | . | . | -11.2 | . | .
Cc1cc(-c2csc(N)n2)c(C)n1C | -17.8 | 0.0 | 0.6 | 0.4 | 16.2* | -4.5 | 1.1
CC1(OC(=O)c2ccco2)C(=O)C=C2C=C(C3CC3)OC=C2C1=O (configuration not stated) | . | -1.5 | 8.4 | 10.8 | 25.4* | -10.1 | 13.0
NNC(=O)CCn1c2ccccc2c2ccccc21 | -16.1 | 0.8 | 5.2 | -0.6 | 20.7* | -9.8 | -8.3
O=C1CN(S(=O)(=O)c2cccc(Cl)c2Cl)CCN1 | . | -0.3 | -2.5 | -0.3 | 43.9* | 0.3 | 14.4
C[C@H](NC(=O)C1CC(=O)N(c2ccc(F)cc2)C1)C(=O)N1CCCCC1 (some centres not stated) | . | -1.3 | -6.7 | -0.3 | 20.2* | -2.0 | 4.5
COc1ccc(NS(=O)(=O)c2cc(OC)ccc2OC)cc1 | . | 0.4 | 3.0 | -0.4 | -5.7 | 3.2 | .
O=C(Nc1ccn(CCCNCc2cccc3ccccc23)c(=O)n1)OCc1ccccc1 | . | . | . | . | 12.7* | . | -8.3
O=C(N=Nc1c(O)[nH]c2ccc(Br)cc12)c1ccccc1-n1cccc1 | -1.9 | -4.8 | -8.7 | 0.6 | 23.9* | -3.6 | 4.5
Brc1ccc(C2=CC(c3cccs3)n3ncnc3N2)cc1 (configuration not stated) | 161.3* | 55.4* | 707.2* | 101.0* | 141.4* | i | 161.3*
COc1ccccc1CCNC(=O)c1cccc(NC(=O)CC2SC(N3CCCCC3)=NC2=O)c1 (configuration not stated) | . | -3.9 | 2.3 | 2.0 | -2.1 | -11.4 | .
CSc1nc2ccc(NC(=O)NC(=O)c3c(F)cccc3F)cc2s1 | -19.7 | 1.3 | 0.3 | 1.2 | -0.1 | -0.4 | .
COc1ccccc1N1CCN(C(=O)c2c(-c3c(F)cccc3Cl)noc2C)CC1 | . | -6.8 | -1.4 | -0.9 | 21.2* | -1.4 | 3.7

High-throughput results (PubChem BioAssay)
